{"source": "the supplement of paper PMC12494721", "note": "Structures can show the parent of a compound that is named as a salt.", "data": [{"tested_on": "Ruminococcus gnavus DSM 108212", "assay": "growth (OD595) fold change vs plate DMSO controls (fold change (ratio)); higher = more growth", "details": "incubation time: 27 h, anaerobic, 37 °C", "method_in_brief": "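Growth is calculated as fold change against the median of the DMSO control wells on each plate. Readings at 595 nm from anaerobic mGAM cultures (96-well, 27 h, 37 °C) were blank-subtracted, background-corrected with 20 µM compound solutions in water, and converted to OD by a calibration factor of 5. Fold changes above 1.5 were recorded as NA, and results are means of 2 biological replicates.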", "values": [{"compound": "Brc1c(NC2=NCCN2)ccc2nccnc12", "note": "[Brimonidine L-tartrate] (20 µM)", "growth": 1.03}, {"compound": "O=c1[nH]cnc2c1ncn2[C@H]1CC[C@@H](CO)O1", "note": "[Didanosine] (20 µM)", "growth": 1.08}, {"compound": "NS(=O)(=O)Cc1noc2ccccc12", "note": "[Zonisamide] (20 µM)", "growth": 1.01}, {"compound": "CN(C)CCC(c1ccc(Cl)cc1)c1ccccn1", "note": "(configuration not stated) [Chlorpheniramine maleate] (20 µM)", "growth": 0.699}, {"compound": "OCC(O)CN1CCN(c2ccccc2)CC1", "note": "(configuration not stated) [Dropropizine] (20 µM)", "growth": 1.1}, {"compound": "CC(=O)[C@H]1CC[C@H]2[C@@H]3CCC4=CC(=O)CC[C@]4(C)[C@H]3CC[C@]12C", "note": "[Progesterone] (20 µM)", "growth": 0.651}, {"compound": "CC(C)(C)NC(=O)[C@@H]1CN(Cc2cccnc2)CCN1C[C@@H](O)C[C@@H](Cc1ccccc1)C(=O)N[C@H]1c2ccccc2C[C@H]1O", "note": "[Indinavir sulfate] (20 µM)", "growth": 0.985}, {"compound": "c1ccc2c(c1)CCCC2C1=NCCN1", "note": "(configuration not stated) [Tetrahydrozoline hydrochloride] (20 µM)", "growth": 0.897}, {"compound": "O=[N+]([O-])c1ccc(O)c2ncccc12", "note": "[Nitroxoline] (20 µM)", "growth": 0.97}, {"compound": "COCC(=O)O[C@]1(CCN(C)CCCc2nc3ccccc3[nH]2)CCc2cc(F)ccc2[C@@H]1C(C)C", "note": "[Mibefradil hydrochloride] (20 µM)", "growth": 0.967}, {"compound": "Nc1nc(Cl)nc2c1ncn2[C@H]1C[C@H](O)[C@@H](CO)O1", "note": "[Cladribine] (20 µM)", "growth": 0.893}, {"compound": "CN(CCOc1ccc(CC2SC(=O)NC2=O)cc1)c1ccccn1", "note": "(configuration not stated) [Rosiglitazone hydrochloride] (20 µM)", "growth": 1.05}]}]}
